Data from paper PMC11006913.
Numbering of substitutions follows the chain as printed.

Columns and labels:
Test in all cases: PBM; 200 nM protein, PBS
Conditions in all cases: dsDNA, one strand shown
PAX4 [1] = biological target: T1, PAX4 (Homo sapiens, UniProt O43316 9-242, R200K)
T1 sequence: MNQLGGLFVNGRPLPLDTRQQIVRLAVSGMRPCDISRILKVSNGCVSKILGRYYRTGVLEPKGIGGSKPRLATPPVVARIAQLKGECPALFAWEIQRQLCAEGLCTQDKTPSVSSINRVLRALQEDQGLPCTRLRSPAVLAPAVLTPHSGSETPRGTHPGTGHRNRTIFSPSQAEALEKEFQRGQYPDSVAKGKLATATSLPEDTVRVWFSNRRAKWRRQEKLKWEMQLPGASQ

PAX4 [2] = biological target: T2, PAX4 (Homo sapiens, UniProt O43316 9-242)
T2 sequence: T1 sequence with K192R

HOXA2 [3] = biological target: HOXA2 (Homo sapiens, UniProt O43364 129-215, R185T)
ALX3 [4] = biological target: ALX3 (Homo sapiens, UniProt O95076 139-225, N203Q)
PAX4 [5] = biological target: T3, PAX4 (Homo sapiens, UniProt O43316 9-242, R200Q)
T3 sequence: T1 sequence with K192Q

HOXA2 [6] = biological target: HOXA2 (Homo sapiens, UniProt O43364 129-215, R185K)
PAX4 [7] = biological target: T4, PAX4 (Homo sapiens, UniProt O43316 9-242, F177V)
T4 sequence: T1 sequence with F169V, K192R

MSX2 = MSX2 (Homo sapiens, UniProt P35548 130-214)
ALX3 [8] = biological target: ALX3 (Homo sapiens, UniProt O95076 139-225)
PAX4 [9] = biological target: T5, PAX4 (Homo sapiens, UniProt O43316 9-242, F177Y)
T5 sequence: T1 sequence with F169Y, K192R

ALX3 [10] = biological target: ALX3 (Homo sapiens, UniProt O95076 139-225, L168V)
PAX4 [11] = biological target: T6, PAX4 (Homo sapiens, UniProt O43316 9-242, R227W)
T6 sequence: T1 sequence with K192R, R219W

HOXA2 [12] = biological target: HOXA2 (Homo sapiens, UniProt O43364 129-215, Y150S)
HOXA4 = HOXA4 (Homo sapiens, UniProt Q00056 201-287, W262F)
ALX3 [13] = biological target: ALX3 (Homo sapiens, UniProt O95076 139-225, N203S)
HOXA2 [14] = biological target: HOXA2 (Homo sapiens, UniProt O43364 129-215)
VENTX [15] = biological target: T7, VENTX (Homo sapiens, UniProt O95231 78-163, R121Q)
T7 sequence: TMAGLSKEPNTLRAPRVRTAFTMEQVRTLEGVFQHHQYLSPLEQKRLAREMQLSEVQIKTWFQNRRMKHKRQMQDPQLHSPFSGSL

VAX1 = VAX1 (Homo sapiens, UniProt Q5SQQ9 86-172, T142I)
VENTX [16] = biological target: T8, VENTX (Homo sapiens, UniProt O95231 78-163, Y115F)
T8 sequence: T7 sequence with Y38F, Q44R

Sequence of ALX3 (Homo sapiens, UniProt O95076 139-225, N203Q) (O95076 139-225 N203Q): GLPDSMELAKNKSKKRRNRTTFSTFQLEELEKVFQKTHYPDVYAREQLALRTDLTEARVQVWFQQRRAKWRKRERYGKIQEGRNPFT
Sequence of HOXA4 (Q00056 201-287 W262F): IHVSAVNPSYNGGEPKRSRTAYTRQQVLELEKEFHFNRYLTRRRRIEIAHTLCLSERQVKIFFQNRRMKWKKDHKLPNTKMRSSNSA
Sequence of ALX3 (Homo sapiens, UniProt O95076 139-225) (O95076 139-225): as the sequence (O95076 139-225 N203Q) above, with Q65N counted along it
Sequence of ALX3 (Homo sapiens, UniProt O95076 139-225, L168V) (O95076 139-225 L168V): as the sequence (O95076 139-225 N203Q) above, with L30V, Q65N counted along it
Sequence of MSX2 (P35548 130-214): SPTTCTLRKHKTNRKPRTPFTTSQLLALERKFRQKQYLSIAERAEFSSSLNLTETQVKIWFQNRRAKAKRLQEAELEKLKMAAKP
Sequence of HOXA2 (Homo sapiens, UniProt O43364 129-215, R185T) (O43364 129-215 R185T): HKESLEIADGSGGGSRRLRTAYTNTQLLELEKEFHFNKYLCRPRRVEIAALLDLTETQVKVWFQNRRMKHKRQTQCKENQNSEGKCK
Sequence of ALX3 (Homo sapiens, UniProt O95076 139-225, N203S) (O95076 139-225 N203S): as the sequence (O95076 139-225 N203Q) above, with Q65S counted along it
Sequence of HOXA2 (Homo sapiens, UniProt O43364 129-215, R185K) (O43364 129-215 R185K): as the sequence (O43364 129-215 R185T) above, with T57K counted along it
Sequence of HOXA2 (Homo sapiens, UniProt O43364 129-215) (O43364 129-215): as the sequence (O43364 129-215 R185T) above, with T57R counted along it
Sequence of HOXA2 (Homo sapiens, UniProt O43364 129-215, Y150S) (O43364 129-215 Y150S): as the sequence (O43364 129-215 R185T) above, with Y22S, T57R counted along it
Sequence of VAX1 (Q5SQQ9 86-172 T142I): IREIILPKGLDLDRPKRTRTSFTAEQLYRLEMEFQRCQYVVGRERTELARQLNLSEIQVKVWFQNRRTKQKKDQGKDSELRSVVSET

Sequence | binding signal (PAX4 [1]) | binding signal (PAX4 [2]) | binding signal (HOXA2 [3]) | binding signal (ALX3 [4]) | binding signal (PAX4 [5]) | binding signal (HOXA2 [6]) | binding signal (PAX4 [7]) | binding signal (MSX2) | binding signal (ALX3 [8]) | binding signal (PAX4 [9]) | binding signal (ALX3 [10]) | binding signal (PAX4 [11]) | binding signal (HOXA2 [12]) | binding signal (HOXA4) | binding signal (ALX3 [13]) | binding signal (HOXA2 [14]) | binding signal (VENTX [15]) | binding signal (VAX1) | binding signal (VENTX [16])
AATTAAGT | 11.6 upbm affinity estimate (log intensity, higher = more binding, comparable within an allelic series) | 12.1 upbm affinity estimate (log intensity, higher = more binding, comparable within an allelic series) | 12.1 upbm affinity estimate (log intensity, higher = more binding, comparable within an allelic series) | 8.5 upbm affinity estimate (log intensity, higher = more binding, comparable within an allelic series) | 11.9 upbm affinity estimate (log intensity, higher = more binding, comparable within an allelic series) | 12.8 upbm affinity estimate (log intensity, higher = more binding, comparable within an allelic series) | 10.5 upbm affinity estimate (log intensity, higher = more binding, comparable within an allelic series) | 13.3 upbm affinity estimate (log intensity, higher = more binding, comparable within an allelic series) | 12.5 upbm affinity estimate (log intensity, higher = more binding, comparable within an allelic series) | 10.9 upbm affinity estimate (log intensity, higher = more binding, comparable within an allelic series) | 10 upbm affinity estimate (log intensity, higher = more binding, comparable within an allelic series) | 10.8 upbm affinity estimate (log intensity, higher = more binding, comparable within an allelic series) | 10.8 upbm affinity estimate (log intensity, higher = more binding, comparable within an allelic series) | 11.4 upbm affinity estimate (log intensity, higher = more binding, comparable within an allelic series) | 8.69 upbm affinity estimate (log intensity, higher = more binding, comparable within an allelic series) | 11.7 upbm affinity estimate (log intensity, higher = more binding, comparable within an allelic series) |  |  | 
ATAATTGG |  |  |  | 8.37 upbm affinity estimate (log intensity, higher = more binding, comparable within an allelic series) | 11.9 upbm affinity estimate (log intensity, higher = more binding, comparable within an allelic series) |  |  | 14.1 upbm affinity estimate (log intensity, higher = more binding, comparable within an allelic series) | 12.6 upbm affinity estimate (log intensity, higher = more binding, comparable within an allelic series) |  | 10.4 upbm affinity estimate (log intensity, higher = more binding, comparable within an allelic series) |  |  |  | 8.55 upbm affinity estimate (log intensity, higher = more binding, comparable within an allelic series) |  |  |  | 
CAATTAGA |  |  | 12.5 upbm affinity estimate (log intensity, higher = more binding, comparable within an allelic series) | 8.27 upbm affinity estimate (log intensity, higher = more binding, comparable within an allelic series) |  |  |  | 13.8 upbm affinity estimate (log intensity, higher = more binding, comparable within an allelic series) | 12.4 upbm affinity estimate (log intensity, higher = more binding, comparable within an allelic series) |  | 9.72 upbm affinity estimate (log intensity, higher = more binding, comparable within an allelic series) |  |  |  | 8.34 upbm affinity estimate (log intensity, higher = more binding, comparable within an allelic series) |  | 11.8 upbm affinity estimate (log intensity, higher = more binding, comparable within an allelic series) | 12.2 upbm affinity estimate (log intensity, higher = more binding, comparable within an allelic series) | 
AATTATAA |  |  |  | 8.51 upbm affinity estimate (log intensity, higher = more binding, comparable within an allelic series) |  |  |  | 13.4 upbm affinity estimate (log intensity, higher = more binding, comparable within an allelic series) | 12.4 upbm affinity estimate (log intensity, higher = more binding, comparable within an allelic series) |  | 9.95 upbm affinity estimate (log intensity, higher = more binding, comparable within an allelic series) |  |  |  | 8.6 upbm affinity estimate (log intensity, higher = more binding, comparable within an allelic series) |  |  |  | 
AATTAAGA | 11.6 upbm affinity estimate (log intensity, higher = more binding, comparable within an allelic series) | 12.2 upbm affinity estimate (log intensity, higher = more binding, comparable within an allelic series) |  | 8.44 upbm affinity estimate (log intensity, higher = more binding, comparable within an allelic series) | 11.9 upbm affinity estimate (log intensity, higher = more binding, comparable within an allelic series) |  | 10.5 upbm affinity estimate (log intensity, higher = more binding, comparable within an allelic series) |  | 12.4 upbm affinity estimate (log intensity, higher = more binding, comparable within an allelic series) | 10.9 upbm affinity estimate (log intensity, higher = more binding, comparable within an allelic series) | 9.95 upbm affinity estimate (log intensity, higher = more binding, comparable within an allelic series) | 10.8 upbm affinity estimate (log intensity, higher = more binding, comparable within an allelic series) |  | 11.6 upbm affinity estimate (log intensity, higher = more binding, comparable within an allelic series) | 8.55 upbm affinity estimate (log intensity, higher = more binding, comparable within an allelic series) |  |  |  | 
AATTAGCA | 11.6 upbm affinity estimate (log intensity, higher = more binding, comparable within an allelic series) | 12.1 upbm affinity estimate (log intensity, higher = more binding, comparable within an allelic series) | 12.4 upbm affinity estimate (log intensity, higher = more binding, comparable within an allelic series) | 8.31 upbm affinity estimate (log intensity, higher = more binding, comparable within an allelic series) | 11.9 upbm affinity estimate (log intensity, higher = more binding, comparable within an allelic series) | 13 upbm affinity estimate (log intensity, higher = more binding, comparable within an allelic series) | 10.5 upbm affinity estimate (log intensity, higher = more binding, comparable within an allelic series) |  | 12.2 upbm affinity estimate (log intensity, higher = more binding, comparable within an allelic series) | 10.9 upbm affinity estimate (log intensity, higher = more binding, comparable within an allelic series) | 9.83 upbm affinity estimate (log intensity, higher = more binding, comparable within an allelic series) | 10.9 upbm affinity estimate (log intensity, higher = more binding, comparable within an allelic series) | 10.8 upbm affinity estimate (log intensity, higher = more binding, comparable within an allelic series) | 11.5 upbm affinity estimate (log intensity, higher = more binding, comparable within an allelic series) | 8.36 upbm affinity estimate (log intensity, higher = more binding, comparable within an allelic series) | 12.1 upbm affinity estimate (log intensity, higher = more binding, comparable within an allelic series) | 11.7 upbm affinity estimate (log intensity, higher = more binding, comparable within an allelic series) |  | 11.5 upbm affinity estimate (log intensity, higher = more binding, comparable within an allelic series)
